Measurements reported in PubChem BioAssay (NCI).
The panel holds about 79,000 compounds, 15% with a hit somewhere; the sample as a whole holds those more often. Values without a mark were called inactive. Activity calls are given as the source filed them. Cut-off read from the data, not from the text of the source: active = growth inhibition above about 70%; inactive = the rest.

Tests used:
[1] = NCI Yeast Anticancer Drug Screen. Data for the rad50 strain (AID 155);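 note: 0% = growth of vehicle-only cultures of the same strain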; settings: S. cerevisiae rad50 strain growth inhibition; at 50.0 µM; hits give high values
How it was run: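 DNA repair mutant yeast, compound exposure, growth read-out; inhibition is taken relative to vehicle.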

[2] = NCI Yeast Anticancer Drug Screen. Data for the sgs1 mgt1 strain (AID 161);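 note: 0% = growth of cultures given vehicle only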; settings: S. cerevisiae sgs1 mgt1 strain, at 50.0 µM, hits give high values
How it was run: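 Inhibition of yeast growth, normalised to vehicle-treated controls, is reported for a strain bearing genetic alterations in DNA damage repair.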

[3] = NCI Yeast Anticancer Drug Screen. Data for the cln2 rad14 strain (AID 165);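 note: 0% = growth equal to vehicle treated cultures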; settings: S. cerevisiae cln2 rad14 strain, at 50.0 µM, hits give high values
How it was run: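 Compounds are applied to the cln2 rad14 yeast strain, and growth is then compared with that of vehicle-treated cultures to give inhibition.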

[4] = NCI Yeast Anticancer Drug Screen. Data for the bub3 strain (AID 167); settings: S. cerevisiae bub3 mutant strain, at 50.0 µM, hits give high values
How it was run: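 In this screen, a yeast mutant lacking normal mitotic checkpoint function is challenged with compound. Relative growth versus vehicle gives the inhibition value.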

[5] = NCI Yeast Anticancer Drug Screen. Data for the mlh1 rad18 strain (AID 175); settings: S. cerevisiae mlh1 rad18 strain growth inhibition; at 50.0 µM; hits give high values
How it was run: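 Read-out is yeast growth inhibition, calculated against vehicle-only controls. The compound was applied to a strain engineered with DNA damage repair alterations.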

| Compound | growth inhibition [1] | growth inhibition [2] | growth inhibition [3] | growth inhibition [4] | growth inhibition [5] |
| --- | --- | --- | --- | --- | --- |
| Cc1c(CCC(C)C)oc2cc3oc(CCC(C)C)c(C)c3cc12 | 21.7% | 2% | -4.8% | 6.3% | 18.5% |
| CCCCCCCCCCCCCCCCCC(=O)OC(C(O)C=O)C(O)C(O)CO (stereo not given) | 12.6% | 22.2% | 23.9% | -5.55% | 45.8% |
| O=C(O)c1[nH]ncc1[N+](=O)[O-] | 24.1% | -5.05% | 11.3% | 11% | 2.8% |
| CC(=O)OCC1OC(n2cnc3c(N)ncnc32)C(O)C1O (stereo not given) | -3.7% | -6.15% | -39.7% | 4.5% | -11.2% |
| CN(c1ccccc1)c1nc(Cl)c(Cl)c(Cl)n1 | -0.2% | 6.55% | -39.9% | 2.45% | -3.5% |
| C(=N\c1oc(-c2ccccc2)nc1SCc1ccccc1)/c1ccccc1 | 2.75% | 23.1% | -19.8% | 7.3% | 25.9% |
| CC1(C)OC(=O)N=C1c1ccc(Br)cc1 | 1.4% | -21.1% | 21.8% | -22% | 15.3% |
| O=[N+]([O-])c1ccc(C2CC(c3ccccc3)=NN2c2ccccc2)cc1 (stereo not given) | 7.65% | 1.3% | -8.9% | 17.9% | -9.05% |
| CC(C)Cc1cccc(C(C)C)c1NC(=O)CCC(=O)N/N=C1\C(=N/NC(=O)CCC(=O)Nc2c(C(C)C)cccc2C(C)C)C(c2ccc3c(c2)OCO3)Oc2ccccc21 (stereo not given) | 5.2% | -5% | -2.7% | 6.75% | 11.2% |
| C=CC[N+](CCO)(CCO)CCCCCCCCCCCCCCCCCC | 98.4% (active) | 99.2% (active) | 96.1% (active) | 98.5% (active) | 97.8% (active) |
| CCCCC(CC)OC(=O)Cc1ccccc1 (stereo not given) | 10.9% | 13.1% | -6.5% | -4.45% | 16.5% |
| Cc1c(C)c2cc3c(=O)c(CCl)coc3c(C)c2oc1=O | 22.4% | 16% | 15.6% | -7.15% | -5.95% |
| CC(C(=O)O)N(CCC#N)CCC#N (stereo not given) | 17.8% | -0.5% | 0.1% | 2.35% | 3.4% |
